{"source": "PubChem BioAssay AID493170", "about": "(National Center for Advancing Translational Sciences (NCATS), 2011)", "note": "Records with an inconclusive call do not appear. Active and inactive are the calls of the source. The call rests on the fitted dose curve; in most records, active means well fitted inhibition curve with a large enough effect; inconclusive means small, poorly fitted or top-dose-only effect, or effect the other way; inactive means flat fitted curve, though single readings scatter. On the % scale 0 is the no-effect control and ±100 the full control effect; potency means the concentration at half of the fitted maximal effect.", "data": [{"molecular_target": "Ubiquitin carboxyl-terminal hydrolase 2 (Homo sapiens) (UniProt O75604)", "sequence (O75604 whole entry, looked up)": "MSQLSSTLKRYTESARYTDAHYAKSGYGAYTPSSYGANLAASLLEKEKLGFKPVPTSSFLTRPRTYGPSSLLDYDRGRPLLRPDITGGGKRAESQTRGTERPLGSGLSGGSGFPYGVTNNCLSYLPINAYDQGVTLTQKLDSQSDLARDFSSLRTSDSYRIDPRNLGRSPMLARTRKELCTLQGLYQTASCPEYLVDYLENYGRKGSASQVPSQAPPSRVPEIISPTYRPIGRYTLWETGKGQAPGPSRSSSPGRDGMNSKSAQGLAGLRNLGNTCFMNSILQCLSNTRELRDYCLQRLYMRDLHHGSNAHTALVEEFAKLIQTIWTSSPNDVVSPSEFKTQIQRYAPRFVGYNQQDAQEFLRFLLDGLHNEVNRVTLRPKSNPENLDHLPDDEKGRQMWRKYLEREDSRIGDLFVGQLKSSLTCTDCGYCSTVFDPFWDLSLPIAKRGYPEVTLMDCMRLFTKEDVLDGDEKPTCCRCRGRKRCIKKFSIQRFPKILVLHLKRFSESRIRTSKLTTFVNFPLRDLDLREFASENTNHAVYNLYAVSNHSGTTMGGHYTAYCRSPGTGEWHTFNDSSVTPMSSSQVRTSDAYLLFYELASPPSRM", "assay": "Ub-rhodamine 110 based assay for inhibitors Ubiquitin-specific Protease USP2a; further: nearly all actives have a fitted effect of over 50% in size", "conditions": "USP2a Ub-rhodamine110 cleavage, fluorescence; series mostly up to 38.3 µM; activity change, negative = inhibition: at the top concentration", "description": "NIH Molecular Libraries Probe Centers Network [MLPCN] NIH Chemical Genomics Center [NCGC] MLPCN Grant: XO1-MH079852-01 PI Name: Nicholson, Ben. Progenra Inc, Malvern, PA NCGC Assay Overview: Homeostasis of cellular proteins is maintained through a combination of synthesis and degradation. The pathway that accounts for the majority of protein degradation is the ubiquitin-proteasomal pathway. Ubiquitin (Ub) is highly conserved in all cells and the generation of a multi-Ub chain typically targets proteins for degradation by the proteasome. However, ubiquitination is highly reversible and dynamic. Deubiquitination, the reverse process, is catalyzed through the action of enzymes referred to as isopeptidases or deubiquitinating enzymes (DUBs). This group of enzymes is collectively responsible for maintaining adequate pools of free ubiquitin and regulating the ubiquitination status of cellular proteins. The class of DUBs referred to as the ubiquitin-specific proteases (USP) family functions endoproteolytically to cleave Ub chains from a wide range of protein substrates. USP2a deubiquitinates fatty acid synthase (FASN) which has recently been identified as an emerging oncology target. To identify inhibitors of USP2a a cell-free assay was employed. This assay measures cleavage of a profluorescent substrate (Ub-Rhodamine 110; Boston Biochem Cat#: U-555) by USP2a. The assay gives a fluorescent read-out at excitation/emission wavelengths of 485/531. The USP2a enzyme was provided by Progenra, Inc. licensed for sale by LifeSensors, Inc.\nNCGC Assay Protocol: The assay buffer, prepared fresh at the day of the assay, contains 20mM Tris-HCl pH 8.0, 2mM CaCl2, 2mM beta-Mercaptoethanol, 0.05% CHAPS. 3uL of 10 nM (5 nM final) USP2a, was dispensed into a medium-binding black solid Kalypsys 1,536 well plate using the Kalypsys dispenser. The assay plate was then pinned with 23nL compounds in DMSO with a Kalypsys pintool in columns 5-48 (0.3% final DMSO concentration). The negative control was buffer/DMSO only in column 3. The assay plate is incubated at RT for 30min. Subsequently, 3uL of 300 nM Ub-Rhod110 (150 nM final) was dispensed into the plate using a Kalypsys dispenser. Plates were read after every minute for 7 min on a ViewLux (Perkin Elmer) plate reader using the following wavelengths: Ex 485nm /Em 531nm. Data were normalized to the AC100 inhibition (buffer alone). Concentration-response curves were fitted to the normalized data and the concentration-response curves were then classified based on curve quality (r2), response magnitude and degree of measured activity. The time zero reading was used to flag fluorescence artifacts.", "values": [{"smiles": "O=C(CSc1nc2ccccc2c(=O)n1CC1CCCO1)NCc1ccccc1", "note": "(stereo not given)", "activity change, negative = inhibition": "-13.2% (inactive)"}, {"smiles": "O=C1c2ccccc2CCC12N=NCC2c1ccc(Br)cc1", "note": "(stereo not given)", "activity change, negative = inhibition": "-8.46% (inactive)"}, {"smiles": "COc1cc2cc(CN(CCN3CCCC3)C(=O)Nc3ccc(F)cc3)c(=O)[nH]c2cc1OC", "activity change, negative = inhibition": "-12.5% (inactive)"}, {"smiles": "CCCC(c1nnnn1Cc1ccc(OC)cc1)N1CCC(C(N)=O)CC1", "note": "(stereo not given)", "activity change, negative = inhibition": "-9.57% (inactive)"}, {"smiles": "CC1CCCCN1CCNC(=O)c1cnn2ccccc12", "note": "(stereo not given)", "activity change, negative = inhibition": "8.54% (inactive)"}, {"smiles": "O/N=C/c1ccccc1OCc1ccccc1F", "activity change, negative = inhibition": "-7.11% (inactive)"}, {"smiles": "CSc1ncccc1C(=O)OCC(=O)N1CCOCC1", "activity change, negative = inhibition": "17.7% (inactive)"}, {"smiles": "CC(C)(C)C(=O)Nc1c2c(nc3c1CCC3)CCCC2", "activity change, negative = inhibition": "-12.7% (inactive)"}, {"smiles": "CCOC(=O)c1c(-c2ccc(C)o2)csc1NC(=O)COC(=O)c1ccc(NC(N)=O)cc1", "Potency": "7.08 µM (active)"}, {"smiles": "Cc1ccccc1N=C1NC(=O)CS1", "activity change, negative = inhibition": "1.95% (inactive)"}, {"smiles": "NC(=O)c1c(NC(=O)CSc2nnc(-c3ccco3)n2-c2ccccc2)sc2c1CCC2", "Potency": "5.01 µM (active)"}, {"smiles": "COc1ccc(CC(NC(C)=O)C(=O)NC2CCN(c3nc(C)cc(C)c3C#N)CC2)c(OC)c1", "note": "(stereo not given)", "activity change, negative = inhibition": "-12.1% (inactive)"}, {"smiles": "CCN(Cc1ccncc1)C(=O)c1cccs1", "activity change, negative = inhibition": "-7.04% (inactive)"}, {"smiles": "O=C(NCc1ccccc1)C1CCC1", "activity change, negative = inhibition": "-0.863% (inactive)"}, {"smiles": "CCOC(=O)C1CCCN(C(=O)c2cc(-c3ccco3)nc3ccccc23)C1", "note": "(stereo not given)", "Potency": "4.47 µM (active)"}, {"smiles": "O=C(O)CP(=O)(c1ccccc1)c1ccccc1", "activity change, negative = inhibition": "-4.26% (inactive)"}, {"smiles": "Cc1cccc(OCC(=O)Nc2ccc(N3CCCC3)cc2)c1C", "Potency": "11.2 µM (active)"}, {"smiles": "N#Cc1c(-c2cccs2)nc(SCc2ccc(Cl)cc2)[nH]c1=O", "Potency": "10 µM (active)"}, {"smiles": "Cc1ccc2nc(NCCCNC(=O)c3cnccn3)c(C#N)cc2c1", "activity change, negative = inhibition": "-11.9% (inactive)"}, {"smiles": "CCOC(=O)Cn1c(=O)oc2cc(S(=O)(=O)Nc3cc(Cl)ccc3OC)ccc21", "activity change, negative = inhibition": "-6.33% (inactive)"}, {"smiles": "CCOC(=O)C1CCN(CC(O)COc2ccc(C(C)(C)C)cc2)CC1", "note": "(stereo not given)", "activity change, negative = inhibition": "2.76% (inactive)"}, {"smiles": "Cc1ccc(C)c(S(=O)(=O)c2c(N)n(/N=C/c3ccco3)c3nc4ccccc4nc23)c1", "activity change, negative = inhibition": "-23.7% (inactive)"}, {"smiles": "O=C(Nc1cccc(S(=O)(=O)N2CCCC2)c1)c1cncc(Br)c1", "activity change, negative = inhibition": "5.44% (inactive)"}, {"smiles": "O=C(C[n+]1cccc(C(=O)N/N=C/c2ccc(Br)cc2)c1)c1ccccc1", "activity change, negative = inhibition": "-2.35% (inactive)"}, {"smiles": "COC(=O)c1c(N2C(=O)CCC2=O)sc2c1CCCC2", "activity change, negative = inhibition": "-2.79% (inactive)"}, {"smiles": "O=C(CCNc1cccc(Cl)c1)c1ccco1", "activity change, negative = inhibition": "10.6% (inactive)"}, {"smiles": "Cc1cc(C)c(NC(=O)C[N+](C)(C)CC(O)COc2cccc3ccccc23)c(C)c1", "note": "(stereo not given)", "activity change, negative = inhibition": "-7.77% (inactive)"}, {"smiles": "O=C(Oc1ccccc1C(=O)Nc1ccccc1)c1ccccc1Br", "activity change, negative = inhibition": "-7.34% (inactive)"}, {"smiles": "CN(c1ccccc1)S(=O)(=O)c1ccc(Cl)c(C(=O)NCCc2c[nH]c3ccccc23)c1", "activity change, negative = inhibition": "-14.8% (inactive)"}, {"smiles": "Cc1ccc(S(=O)(=O)N2[C@@H](c3ccccc3F)C(C(=O)O)=CC[C@H]2c2ccc(Cl)c(Cl)c2)cc1", "Potency": "11.2 µM (active)"}, {"smiles": "N=C1/C(=C\\c2ccc(-c3cccc(Cl)c3)o2)C(=O)N=C2SC=C(c3ccccc3)N12", "Potency": "11.2 µM (active)"}, {"smiles": "CCOc1ccccc1N(CC(=O)NC(C)(C)C)C(=O)c1ccc(CN2CCOCC2)o1", "activity change, negative = inhibition": "-4.9% (inactive)"}, {"smiles": "O=C(Cc1cccs1)Nc1ccc(S(=O)(=O)N2CCCCC2)cc1", "Potency": "7.94 µM (active)"}, {"smiles": "CC(C)c1ccc(NC(=O)C(c2ccc3c(c2)OCO3)N2CCCCC2)cc1", "note": "(stereo not given)", "activity change, negative = inhibition": "-8.46% (inactive)"}, {"smiles": "O=C(COC(=O)c1ccc(F)c(S(=O)(=O)N2CCOCC2)c1)c1ccccc1", "activity change, negative = inhibition": "-0.0271% (inactive)"}, {"smiles": "Cc1cccc(N=C2NC(=O)/C(=C/C=C/c3ccco3)S2)c1", "Potency": "10 µM (active)"}, {"smiles": "Cc1noc(NS(=O)(=O)c2ccc(N/C=C\\C(=O)c3cccc4ccccc34)cc2)c1C", "Potency": "10 µM (active)"}, {"smiles": "CC(=O)O[C@H]1[C@H](O)[C@H](Oc2c(O)c(C)c3c4c2[C@@H](C)CC[C@@H]4[C@@H](C)C[C@H]3C=C(C)C)O[C@@H](C)[C@H]1O", "activity change, negative = inhibition": "-1.57% (inactive)"}, {"smiles": "CC(C)(C)C1CCc2nc(NC(=O)Cc3cn4ccsc4n3)sc2C1", "note": "(stereo not given)", "activity change, negative = inhibition": "-15.6% (inactive)"}, {"smiles": "O=C(O)C1CCN1C1CCCCC1", "note": "(stereo not given)", "activity change, negative = inhibition": "-9.55% (inactive)"}]}]}
